Among the data in PubChem BioAssay (EPA / NIEHS) are AC50 and outcome values, retold here.

“And” between values parts separate entries of the source, which are not always exact repeats. Equal entries are not always repeated. Inconclusive results are not listed. The source made the active and inactive calls. How the source made its calls: active means hit-call score of the fitted dose curve at least 0.9, where 1 is the maximum; inconclusive means response in the unintended direction; inactive means score below 0.9.

Broadly, the AC50 is the concentration at which the activity in the assay is half-maximal.

The assay concerns the target Cytochrome P450 2C19 (Homo sapiens) (UniProt P33261). The assay is described as follows: NVS_ADME_hCYP2C19: NovaScreen (NVS) CYP450-related Enzyme Activity (ADME) Assay for human CYP2C19 (AID 2283113).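 On AC50: potency for inhibition seen as loss of fluorescent signal.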 The procedure:
NVS_ADME_hCYP2C19 is a biochemical, single-readout assay that uses extracted gene-proteins from insect cells in a cell-free assay. Measurements were taken 1 hour after chemical dosing in a 96-well plate.NVS_ADME_hCYP2C19 is one of one assay component(s) measured or calculated from the NVS_ADME_hCYP2C19 assay. It is designed to make measurements of enzyme activity, a form of enzyme reporter, as detected with fluorescence intensity signals by Fluorescence technology.Data from the assay component NVS_ADME_hCYP2C19 was analyzed into 1 assay endpoint. This assay endpoint, NVS_ADME_hCYP2C19, was analyzed in the positive analysis fitting direction relative to Acetonitrile as the negative control and baseline of activity. Using a type of enzyme reporter, loss-of-signal activity can be used to understand changes in the enzymatic activity as they relate to the gene CYP2C19. Furthermore, this assay endpoint can be referred to as a primary readout, because this assay has produced multiple assay endpoints where this one serves a enzymatic activity function. To generalize the intended target to other relatable targets, this assay endpoint is annotated to the cyp intended target family, where the subfamily is xenobiotic metabolism.
Binding assays used specific radioligands (tritiated, iodinated) with non-radioactive competitive displacement ligands in agonist or antagonist protocols (as indicated) and various reference compounds and inhibitors to titrate specific binding to receptors and transporters. Most enzyme assays (CYPs, kinases, phosphatases, proteases, HDACs) used recombinant protein and specific substrates (fluorescence mostly, some colorimetric and radioactive) and inhibitors, followed by a biochemical separation of substrate and product. All assays for the biochemical HTS were initially run in duplicate at a single concentration (10 uM for CYP450 assays and 25 uM for all others). […] Each assay was run with positive and negative controls, and concurrent controls on every plate. The follow-up (secondary) screen tested active chemical-pairs in concentration series, as well as a few additional assays not tested in the primary screen, some selected negative inactives, and several cases re-run in the concentration series for confirmatory purposes.
Turning to `Cc1c2ccccc2c(C)c2c1ccc1ccccc12`, the half-maximal activity concentration (AC50) is 7.17 µM (active).
Still for that read-out and setting: as for `O=C1c2ccccc2C(=O)N1CCc1noc(-c2ccc(CN3CCCCCC3)s2)n1`, the figure is 1.13 µM (active).
On to `O=C(O)Cc1cc(I)c(Oc2ccc(O)c(I)c2)c(I)c1`, for which the result was inactive.
With `OC12N=C(c3ccccc3)SC1Cc1cc(Cl)ccc12` (stereo unspecified), the AC50 is 0.245 µM (active).
Turning to `O=C1CCC(C2CCCCC2)CC1`, the molecule was called inactive.
On to `CCCCOC(=O)c1ccc(O)cc1`, for which the AC50 was 7.75 µM (active).
Still for that read-out and setting: the value for `CCN(CC)C(=O)c1cc(S(=O)(=O)Cc2ccccc2)c(N2CCC(c3ccccc3)CC2)cc1N(CC)CCN(C)C` was 3.48 µM (active); that for `O=C(Nc1ccc(Cl)cc1)Nc1ccc(Cl)c(Cl)c1` was 10 µM (active); that for `CO[C@H]1/C=C/O[C@@]2(C)Oc3c(C)c(O)c4c(O)c(c(/C=N/N5CCN(C)CC5)c(O)c4c3C2=O)NC(=O)/C(C)=C\C=C\[C@H](C)[C@H](O)[C@@H](C)[C@@H](O)[C@@H](C)[C@H](OC(C)=O)[C@@H]1C` was 10.7 µM (active).
Same read-out and setting: the value for `CN(C)c1ccc(C(=C2C=CC(=[N+](C)C)C=C2)c2ccc(N(C)C)cc2)cc1` was 3.32 µM (active); that for `COc1ccc2cc(S(=O)(=O)N[C@H](CC(=O)N[C@H](Cc3ccc(CN4[C@H](C)CCC[C@@H]4C)cc3)C(=O)N(C)C(C)C)c3ccc4c(c3)OCO4)ccc2c1` was 5.3 µM (active); that for `NCc1cccc(C2CCN(C(=O)c3ccc(C#Cc4ccccc4F)o3)CC2)c1` was 0.23 µM (active).
For the molecule `CCOC(=O)O[C@H](C)OC(=O)c1ccc2c(c1)cc(C(=O)NC1CCN(C(C)C)CC1)n2Cc1cc(-c2ccc(Cl)s2)on1`, the AC50 was 5.54 µM (active).
As for `CC(C)(C)c1cc(/C=C2\SC(N)=NC2=O)cc(C(C)(C)C)c1O`, the AC50 is 1.16 µM (active).
`CC(C)(O)c1ccc(CNC(=O)c2cccnc2Oc2ccc3nonc3c2)cc1`: the concentration at half-maximal activity (AC50) is 10.9 µM (active).
Take `Cc1cccc2ccccc12`: the call was inactive.
Regarding `COc1cc(C(=O)NC2CCN(C)CC2)ccc1Nc1ncc2c(n1)N(C1CCCC1)CC(F)(F)C(=O)N2C`, the AC50 is 7.11 µM (active).
For the molecule `CCCCCCCCOC(=O)c1cc(O)c(O)c(O)c1`, the AC50 is 5.4 µM (active).
As for `CCCOC(=O)c1cc(O)c(O)c(O)c1`, the molecule was classed as inactive.
Take `C[C@]12CC[C@@H]3c4ccc(O)cc4CC[C@H]3[C@@H]1CC[C@H]2O`: the AC50 is 0.649 µM (active).
The same measure, in the same setting: as for `CCCCOC(=O)CC(CC(=O)OCCCC)(OC(C)=O)C(=O)OCCCC`, the figure is 3.7 µM (active) and 9.42 µM (active); as for `Clc1ccccc1C(c1ccccc1)(c1ccccc1)n1ccnc1`, 1.1 µM (active); as for `CN(C)C(=O)C1(N2CCCCC2)CCN(CC[C@@]2(c3ccc(Cl)c(Cl)c3)CN(C(=O)c3ccccc3)CCO2)CC1`, 0.393 µM (active).
As to `CC1(C)NC(=O)N(c2ccc([N+](=O)[O-])c(C(F)(F)F)c2)C1=O`, the half-maximal activity concentration (AC50) was 2.81 µM (active).
`c1ccc(C[n+]2cccc3ccccc32)cc1`: the AC50 is 4.78 µM (active).
Consider `CCN(Cc1cccnc1)C(=O)c1cccc(Cl)c1[C@]1(C)C(=O)N(Cc2ccc(OC)cc2OC)c2ccc(Cl)cc21`, for which the AC50 is 1.01 µM (active).
